According to PubChem BioAssay AID686978 (National Center for Advancing Translational Sciences (NCATS), 2013):
Among all 420,000 compounds or so, about 64,000 (15%) were called active. Inconclusive results (about 27%) are left out. The list is a sample of the results. A number with no mark means an inactive call. Calls come from the whole dose curve; as a rule, active = well fitted inhibition curve with a large enough effect; inconclusive = small, poorly fitted or top-dose-only effect; inactive = flat fitted curve, though single readings scatter.

Experiment: qHTS for Inhibitors of human tyrosyl-DNA phosphodiesterase 1 (TDP1): qHTS in cells in absence of CPT; note: nearly all actives have a fitted effect of over 55% in size
Conditions: DT40 Tdp1-/- hTDP1 cells, no CPT, ATP luminescence, 48 h; activity change, negative = growth inhibition: at 46.2 µM (top of the series)
Outline: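 Stably hTDP1-transfected Tdp1-null chicken DT40 cells were treated with library compounds minus camptothecin and grown for at least 48 hr at 37 °C, after which cellular ATP was quantified by luminescence.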
% is set by controls: 0 for no effect and ±100 for the full control effect; potency is the fitted concentration of half-maximal effect.

SMILES | activity change, negative = growth inhibition | Potency
C=CCNc1scc(-c2ccccc2)[n+]1CC=C | -27.5% | –
O=C(NCCCCO)C(F)(F)C(F)(F)C(F)(F)C(=O)NCCCCO | 4.75% | –
COC(C[C@@H](O)[C@H](C)[C@H](O)COCc1ccccc1)OC | -1.03% | –
CC1=C(C)CC(C(=O)NNC(=O)c2csc3c2CCC(C(C)(C)C)C3)C(C(=O)O)C1 (stereo not given) | 2.16% | –
C/C=C(\C)C(=O)OC1C(OC(=O)C2(C)OC2C)c2cc3ccc(=O)oc3cc2OC1(C)C (stereo not given) | -10.9% [at 9.04 µM] | –
NCC(=O)c1cccc2ccc[n+]([O-])c12 | -0.678% | –
Cc1ccc(S(=O)(=O)N(C)C)cc1NC(=O)COC(=O)/C=C/c1cccs1 | -17.8% | –
O=C(NC(=S)Nc1ccccc1C(=O)O)c1ccc(-c2ccc(Br)cc2)o1 | -10.9% | –
Cc1ccc(OCC(=O)Nc2ccc(Cl)c(-c3nc4ccccc4[nH]3)c2)cc1C | -98.6% | –
Cc1cc(F)ccc1N1CCC(N2CCN(C)C(CCO)C2)CC1 (stereo not given) | -12.5% | –
C=CCNC(=O)c1ccccc1SCc1c(C)noc1C | 5.86% | –
CCOC(=O)C1(C(F)(F)F)N=C(N(C)C)OC(N(C)C)=N1 | -2.16% | –
Cc1ccc(O)c(NC(=O)c2cc(-c3ccco3)on2)c1 | -20.7% | –
O=C(Nc1ccc(S(=O)(=O)Nc2ncccn2)cc1)c1cncc(Br)c1 | -5.2% | –
CCOCCCNC(=O)c1ccc(CS(=O)(=O)c2cccc(C(F)(F)F)c2)o1 | 6.63% | –
Cc1ccc(C)c(S(=O)(=O)Nc2cc(C)on2)c1 | 24.7% | –
COc1ccc(/C=N/NS(=O)(=O)c2ccc(NC(C)=O)cc2)cc1 | 2.6% | –
COc1ccc(-n2nc(C(=O)NCC(=O)N3CCC(C(N)=O)CC3)c3ccccc3c2=O)cc1OC | -4.08% | –
COc1ccccc1C(=O)OCC(=O)Nc1cccc(S(=O)(=O)NC2=NCCCCC2)c1 | -28.2% | –
O=C(NCc1ccc(Cl)cc1)C1CCN(S(=O)(=O)c2cccs2)CC1 | – | 23.1 µM (active)
C#CCOCCOCCOCCNc1nc(N2CCN(C(=O)Cn3cc(CCO)nn3)CC2)nc(N2CCN(C(=O)Cn3cc(CCCN=C(N)N)nn3)CC2)n1 | -0.16% | –
Cc1cccc2sc(N(CCCN(C)C)C(=O)CCS(=O)(=O)c3ccccc3)nc12 | – | 1.64 µM (active)
O=C(Nc1ccn(Cc2ccc(F)cc2)n1)c1ccncc1 | – | 11.6 µM (active)

SMILES | activity change, negative = growth inhibition | Potency
CCOC(=O)c1cnc(-n2nc(C)cc2C)nc1Nc1cccc(C(C)=O)c1 | – | 8.2 µM (active)
CCc1ccc(Nc2nn3c(=O)c4cc5c(cc4nc3s2)OCO5)cc1 | -10.1% | –
Nc1[nH][nH]c(=O)c1N=Nc1ccc2c(c1)OCO2 | -21.6% | –
CCCCN(CCCC)CCCNC(=O)CN1C(=O)COc2ccc(S(=O)(=O)N3CCC(C)CC3)cc21 | – | 9.2 µM (active)
COc1ccc(Nc2nc(=O)[nH]nc2C)cc1 | -0.528% | –
COc1cccc(CN2CCC3(CC2)c2ccccc2[C@@H](NC(=O)c2ccccc2OC)[C@@H]3O)c1 | – | 16.4 µM (active)
Nn1c(SCC(=O)Nc2ccc3c(c2)CCC3)nnc1C1CC1 | -9.41% | –
O=C(CN1CCCC1)N1CCN(c2ccccc2)CC1 | 4.2% | –
CCN1CCN(Cc2c(O)ccc3c(=O)c(-c4ccc(OC)c(OC)c4)c(C(F)(F)F)oc23)CC1 | -17.6% | –
Cc1ccc(C(=O)Nc2ncccc2C)cc1S(=O)(=O)N1CCOCC1 | 3.18% | –
O=C1OC(C(=O)Nc2cccc(Br)c2)Cc2ccccc21 (stereo not given) | 1.96% | –
Cc1csc2nc(COC(=O)c3ccc(NC(=O)COc4ccccc4F)cc3)cc(=O)n12 | – | 18.4 µM (active)
C=CCNC(=O)/C(=C\c1cccc([N+](=O)[O-])c1)NC(=O)c1ccccc1 | 2.93% | –
CCC1(CC)NC(=O)N(CC(=O)OCC(=O)Nc2ccc(C(F)(F)F)cc2)C1=O | -10.4% | –
O=C(Oc1ccccc1)c1ccc2nccnc2c1 | 2.88% | –
OC[C@H]1O[C@@H](c2nc(-c3nc(-c4ccc(F)cc4)no3)cs2)[C@H](O)[C@@H](O)[C@H]1O | -1.45% | –
O=C(O)CC(c1ccccc1)n1cnnn1 (stereo not given) | -13.6% | –
CCOc1ccc(N(C(=O)c2snc(C(N)=O)c2N)C(C(=O)NCC2CCCO2)c2c[nH]c3ccccc23)cc1 (stereo not given) | – | 3.66 µM (active)
CCCC1(C(=O)OC)NC(c2ccco2)C2C(=O)N(C)C(=O)C21 (stereo not given) | 10.1% | –
CCCN1CCc2nc(N3CCN(C)CC3)ncc2C1 | -13.9% | –
Cc1cc2[nH]ncc2cc1NC(=S)NC(=O)c1ccccc1 | – | 18.4 µM (active)
CC1CCN(CCC(=O)Nc2ccccc2)CC1 | -1.21% | –
CCCCOc1ccc(CON(C(C)=O)C(C)=O)cc1Cl | 20.8% | –

SMILES | activity change, negative = growth inhibition | Potency
CCOC(=O)N1CCN(C(=O)c2ccccc2N(Cc2ccccc2)S(=O)(=O)c2ccc(OC)cc2)CC1 | – | 3.26 µM (active)
CCN(CC)C(=O)Cn1cc(S(=O)(=O)CC(=O)NCc2ccc3c(c2)OCO3)c2ccccc21 | -2.15% | –
Cc1ccc(NC(=O)Nc2ccc3oc(C)nc3c2)cc1 | -25.8% | –
CC(=O)NC(Cc1ccccc1)C(=O)NC1CCN(c2ncccc2[N+](=O)[O-])CC1 (stereo not given) | 8.39% | –
Cc1cccc(N(C(=O)c2csnn2)C(C(=O)NCc2ccccc2)c2ccncc2)c1 (stereo not given) | -21.1% | –
COC(=O)CSc1nc(C)c2ccc(OC)cc2n1 | -3.51% | –
CN(C)CCNC(=O)/C(=C/c1cccc([N+](=O)[O-])c1)NC(=O)c1ccccc1 | 2.73% | –
CC(C)Oc1ccc(S(=O)(=O)N2CCOCC2)cc1NC(=O)C1CCCC1 | 1.44% | –
CC1CCCCC1NC(=O)/C(C#N)=C/C=C/c1ccccc1[N+](=O)[O-] (stereo not given) | – | 9.2 µM (active)
Fc1cccc2ncnc(OCc3ccccc3)c12 | 0.0434% | –
COc1ccc(/C=C2/CCCc3ccccc3C2=O)cc1 | – | 5.8 µM (active)
Cc1cc(SCC(=O)NCCN2C(=O)CSC2=O)nc2ccccc12 | -20.3% | –
O=C(c1nnc(-c2ccc(Cl)cc2)o1)C1CCCC1 | -0.7% | –
COC(=O)C(CC(=O)Nc1cc(C)ccc1C)Nc1ccccc1OC (stereo not given) | -2% | –
C/C(=N\NS(=O)(=O)c1cccc([N+](=O)[O-])c1)c1cc2ccccc2o1 | -20.6% | –
Cc1cccc(-n2c(=O)c3c(c4cc(C)ccc4n3C)n(CC(=O)Nc3ccccc3Cl)c2=O)c1 | -9.55% | –
CC1(C)CC(=O)C=C(N2CCCC2)C1 | -1.76% | –
CCC(=O)Nc1cccc(NC(=O)CSc2nnnn2C2CCCC2)c1 | -14.2% | –
Cc1csc(NC(=O)Nc2ccccc2[N+](=O)[O-])n1 | -20.3% | –
Cc1ccc(NC(=O)c2cc([N+](=O)[O-])ccc2Cl)c(O)c1 | -26.4% | –
CC(=O)c1sc2nc(SCC(=O)N3CCCCC3)[nH]c(=O)c2c1C | -1.59% | –
CN(N)c1nc(N2CCCC2)nc(N2CCCC2)n1 | -15.5% | –
CCN(CC(=O)Nc1c(F)cccc1F)C(=O)c1ccc(-c2ccc(C(C)=O)cc2)o1 | -4.02% | –

SMILES | activity change, negative = growth inhibition | Potency
CCOC1=C2[C@H]([C@H]3C(=O)N(c4ccccc4)C(=O)[C@H]3C1)[C@@H](c1ccccc1)N(S(=O)(=O)c1ccc(C)cc1)[C@H]2c1ccccc1 | -12.7% | –
COc1cccc(OCCCN2CCCCCC2)c1 | 2.05% | –
O=C(Nc1cc(S(=O)(=O)N2CCOCC2)ccc1Cl)c1cc(=O)c2ccccc2o1 | – | 20.6 µM (active)
CCOC(=O)c1sc2nc(CSCC(=O)OCc3ccc(C(=O)OC)o3)[nH]c(=O)c2c1C | -10.1% | –
CC(=O)N1c2ccc(S(=O)(=O)N3CCCC(C(=O)Nc4cccc(F)c4)C3)cc2CC1C (stereo not given) | – | 29.1 µM (active)
Cc1ccc(C(=O)CCC(=O)N(C)CC(=O)Nc2c(Cl)cccc2Cl)cc1 | -20.5% | –
CCC(=O)OCc1c(C(F)(F)F)nn(C)c1Oc1cccc(C(F)(F)F)c1 | 16.5% | –
Cc1ccc(C)c(S(=O)(=O)N2CCN(CC(=O)Nc3ccc([N+](=O)[O-])cc3)CC2)c1 | – | 16.4 µM (active)
Cc1ccc(C(=O)O)c(NC=O)c1OCc1ccccc1 | 34.4% | –
CCNC(=S)N1CCN(C(=O)c2ccco2)CC1 | -11.5% | –
CCN1/C(=C\c2ccc3ccccc3[n+]2CC)Sc2cc(C)ccc21 | – | 0.184 µM (active)
CN(CC(=O)NCCN1CCOCC1)S(=O)(=O)c1ccc(F)cc1 | 5.76% | –
CCOC(=O)c1c(N)n(-c2cccc(C)c2C)c2nc3ccccc3nc12 | 4.77% | –
FC(F)(F)c1ccc2nnc(-c3c(Cl)cccc3Cl)n2c1 | -12.2% | –
CC1CCCCN1S(=O)(=O)c1ccc(F)c(C(=O)Nc2ccccc2C(F)(F)F)c1 (stereo not given) | – | 18.4 µM (active)
Cc1ccc2nc3n(c(=O)c2c1)CCC3 | -1.96% | –
Nc1nc2c(Br)ccc(Br)c2cc1C(=O)NCCc1ccccc1 | -24.4% | –
COc1ccc(CNS(=O)(=O)c2cc3c4c(c2)CCN4C(=O)CC3)cc1 | -21% | –
CCc1nccn1S(=O)(=O)c1cc(Br)ccc1Br | -5.02% | –
CC(NC(=O)C(=O)NN=C1CCC(C(C)(C)C)CC1)c1ccccc1 (stereo not given) | 4.32% | –
CC1=NN(C(=O)Cc2ccc(C)cc2)C(O)(c2cccnc2)C1 (stereo not given) | -17.6% | –
